# Source: PubChem BioAssay (NCATS)
# Where “and” joins values, the source holds several entries; their conditions need not be identical. Equal entries are not always repeated. Records with an inconclusive call do not appear. Calls of active or inactive are those of the source. Unless noted, calls come from the whole dose curve; as a rule, active = well fitted curve in the direction sought with a large enough effect; inconclusive = small, poorly fitted or top-dose-only effect, or another doubt; inactive = no such curve, though single readings can be large; an effect the other way counts as inactive or inconclusive.
# What was measured:
# [1] = Primary qHTS for inhibitors of nuclear receptor binding SET domain protein 2 (NSD2) in an isogenic RCH-ACV NSD2 p.E1099K mutant (9B) (AID 1645876); note: nearly all actives have a fitted effect of over 70% in size; note: potency is the fitted concentration of half-maximal effect
# [2] = Primary qHTS for inhibitors of nuclear receptor binding SET domain protein 2 (NSD2) in an RCH-ACV wild type WT cells (2C) (AID 1645877); note: nearly all actives have a fitted effect of over 70% in size; note: potency is the fitted concentration of half-maximal effect
# [3] = qHTS drug screen for cell cycle checkpoint inhibitors in PARPi-resistant BRCA-mutant ovarian cancer cell lines. (AID 1963452; calls by dose curve; note: potency is the fitted concentration of half-maximal effect); settings: PEO1/OlaR viability, CellTiter-Glo luminescence, 96 h; for Z-AUC: stronger effect = lower value
# In short: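 PEO1, PEO4 and PEO1/OlaR ovarian cancer cells, 600 per well, exposed 96 h at 37C to a dilution series. Viability read by CellTiter-Glo luminescence, normalized to DMSO and empty wells; activity summarized as Z-AUC.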
# [4] = target: Glutathione peroxidase 1 (Homo sapiens) (UniProt P07203); assay: Primary qHTS Assay for Inhibitors of Recombinant Selenoprotein Glutathione Peroxidase 1 (GPX1) (AID 1845191); note: nearly all actives have a fitted effect of over 65% in size; note: potency is the fitted concentration of half-maximal effect
# Chain of Glutathione peroxidase 1 (Homo sapiens) (P07203 whole entry, looked up): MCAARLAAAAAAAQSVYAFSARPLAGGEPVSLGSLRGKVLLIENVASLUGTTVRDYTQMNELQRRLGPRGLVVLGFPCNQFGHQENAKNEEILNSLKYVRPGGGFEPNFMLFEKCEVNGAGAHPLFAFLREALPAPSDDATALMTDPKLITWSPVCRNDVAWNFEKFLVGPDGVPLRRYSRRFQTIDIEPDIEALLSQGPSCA
# In short: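 GR-coupled assay: compounds preincubated 30 min at room temperature with GPX1, then reaction started with CHP; final 10 nM GPX1, 1 mM GSH, 0.5 mM CHP, 0.5 mM NADPH, 100 nM GR, 0.01% BSA, pH 7.5 Tris buffer. NADPH fluorescence (340/450 nm) read at 0 and 15 min.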
# [5] = target: Phospholipid hydroperoxide glutathione peroxidase GPX4 (Homo sapiens) (UniProt P36969); assay: Primary qHTS Assay for Inhibitors of Recombinant Selenoprotein Glutathione Peroxidase 4 (GPX4) (AID 1845192); note: nearly all actives have a fitted effect of over 65% in size; note: potency is the fitted concentration of half-maximal effect
# Chain of Phospholipid hydroperoxide glutathione peroxidase GPX4 (Homo sapiens) (P36969 whole entry, looked up): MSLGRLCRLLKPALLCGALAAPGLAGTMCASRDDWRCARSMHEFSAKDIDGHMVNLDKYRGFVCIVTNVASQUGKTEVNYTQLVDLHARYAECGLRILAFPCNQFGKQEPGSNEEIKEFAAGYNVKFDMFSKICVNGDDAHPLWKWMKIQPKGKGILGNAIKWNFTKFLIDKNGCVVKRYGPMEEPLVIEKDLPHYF
# In short: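 GR-coupled assay: recombinant GPX4 preincubated 30 min with compound at room temperature; final 200 nM GPX4, 1 mM GSH, 0.5 mM cumene hydroperoxide, 0.5 mM NADPH, 100 nM GR, 0.01% BSA, pH 7.5 Tris. NADPH fluorescence (340/450 nm) read at 0 and 15 min.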
# [6] = NCATS anti-infectives library activity on HEK293 viability as a counter-qHTS vs the C. elegans viability qHTS (AID 1745854);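 note: HEK293 cells exposed to compounds for 24 hr before the viability read; % is set by controls: 0 for no effect and ±100 for the full control effect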
# In short: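 HEK293 cells (1,500/well) exposed 24 hr at 37C to 1:5 titrations, up to 41.7 uM final; counter-screen to a C. elegans viability qHTS. Viability by CellTiter-Glo luminescence after 10 min at room temperature; digitonin as control.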
# [7] = target: Rap guanine nucleotide exchange factor 3 (Homo sapiens) (UniProt O95398); assay: Confirmatory qHTS for antagonist of cAMP-regulated guanine nucleotide exchange factor 3 (EPAC1) (AID 1645880); note: nearly all actives have a fitted effect of over 55% in size; note: potency is the fitted concentration of half-maximal effect
# Chain of Rap guanine nucleotide exchange factor 3 (Homo sapiens) (O95398 whole entry, looked up): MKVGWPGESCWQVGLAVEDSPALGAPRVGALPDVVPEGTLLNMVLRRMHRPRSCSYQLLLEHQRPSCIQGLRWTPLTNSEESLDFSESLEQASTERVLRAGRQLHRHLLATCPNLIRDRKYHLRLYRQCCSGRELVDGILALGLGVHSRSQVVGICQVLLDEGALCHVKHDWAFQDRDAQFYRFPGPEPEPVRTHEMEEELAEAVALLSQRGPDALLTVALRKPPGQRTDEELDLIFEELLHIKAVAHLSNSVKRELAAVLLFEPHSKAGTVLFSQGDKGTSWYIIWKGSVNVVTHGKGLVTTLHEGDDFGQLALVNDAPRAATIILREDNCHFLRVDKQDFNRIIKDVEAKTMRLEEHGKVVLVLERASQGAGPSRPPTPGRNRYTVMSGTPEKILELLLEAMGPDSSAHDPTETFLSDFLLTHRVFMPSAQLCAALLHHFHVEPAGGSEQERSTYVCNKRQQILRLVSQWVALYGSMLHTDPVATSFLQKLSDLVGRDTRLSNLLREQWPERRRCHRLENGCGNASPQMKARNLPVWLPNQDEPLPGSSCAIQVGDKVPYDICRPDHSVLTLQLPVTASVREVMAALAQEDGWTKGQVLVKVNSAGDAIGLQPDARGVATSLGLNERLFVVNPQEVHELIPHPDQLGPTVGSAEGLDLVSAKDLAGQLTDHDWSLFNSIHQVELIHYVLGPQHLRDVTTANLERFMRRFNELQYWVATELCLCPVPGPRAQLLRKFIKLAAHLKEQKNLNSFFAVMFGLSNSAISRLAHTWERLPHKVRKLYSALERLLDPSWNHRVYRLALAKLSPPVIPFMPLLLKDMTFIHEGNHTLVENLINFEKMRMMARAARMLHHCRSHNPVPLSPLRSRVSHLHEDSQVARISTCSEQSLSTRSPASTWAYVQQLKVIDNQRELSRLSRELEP
# In short: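 Nucleotide exchange uses 100 nM EPAC1, 250 nM RAP1B-BODIPY-GDP and 50 uM GDP, with compounds in a concentration-titration series. After 5 min at room temperature, fluorescence (480 nm ex/540 nm em) is read every 5 min for 30 min. Data are normalized to control ATA and DMSO.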
# [8] = target: Rap guanine nucleotide exchange factor 3 (Homo sapiens) (UniProt O95398); assay: Confirmatory qHTS for agonist of cAMP-regulated guanine nucleotide exchange factor 3 (EPAC1) (AID 1645881);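 note: EPAC1 catalysed release of BODIPY-GDP from Rap1B seen as fluorescence loss; 100% = effect of cAMP agonist control; nearly all actives have a fitted effect of over 75% in size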
# [9] = target: Rap guanine nucleotide exchange factor 4 (Homo sapiens) (UniProt Q8WZA2); assay: Confirmatory qHTS for agonist of cAMP-regulated guanine nucleotide exchange factor 4 (EPAC2) (AID 1645884);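 note: nucleotide exchange releases bodipy-GDP from Rap1 and this lowers its fluorescence; % is set by controls: 0 for no effect and ±100 for the full control effect; nearly all actives have a fitted effect of over 65% in size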
# Chain of Rap guanine nucleotide exchange factor 4 (Homo sapiens) (Q8WZA2 whole entry, looked up): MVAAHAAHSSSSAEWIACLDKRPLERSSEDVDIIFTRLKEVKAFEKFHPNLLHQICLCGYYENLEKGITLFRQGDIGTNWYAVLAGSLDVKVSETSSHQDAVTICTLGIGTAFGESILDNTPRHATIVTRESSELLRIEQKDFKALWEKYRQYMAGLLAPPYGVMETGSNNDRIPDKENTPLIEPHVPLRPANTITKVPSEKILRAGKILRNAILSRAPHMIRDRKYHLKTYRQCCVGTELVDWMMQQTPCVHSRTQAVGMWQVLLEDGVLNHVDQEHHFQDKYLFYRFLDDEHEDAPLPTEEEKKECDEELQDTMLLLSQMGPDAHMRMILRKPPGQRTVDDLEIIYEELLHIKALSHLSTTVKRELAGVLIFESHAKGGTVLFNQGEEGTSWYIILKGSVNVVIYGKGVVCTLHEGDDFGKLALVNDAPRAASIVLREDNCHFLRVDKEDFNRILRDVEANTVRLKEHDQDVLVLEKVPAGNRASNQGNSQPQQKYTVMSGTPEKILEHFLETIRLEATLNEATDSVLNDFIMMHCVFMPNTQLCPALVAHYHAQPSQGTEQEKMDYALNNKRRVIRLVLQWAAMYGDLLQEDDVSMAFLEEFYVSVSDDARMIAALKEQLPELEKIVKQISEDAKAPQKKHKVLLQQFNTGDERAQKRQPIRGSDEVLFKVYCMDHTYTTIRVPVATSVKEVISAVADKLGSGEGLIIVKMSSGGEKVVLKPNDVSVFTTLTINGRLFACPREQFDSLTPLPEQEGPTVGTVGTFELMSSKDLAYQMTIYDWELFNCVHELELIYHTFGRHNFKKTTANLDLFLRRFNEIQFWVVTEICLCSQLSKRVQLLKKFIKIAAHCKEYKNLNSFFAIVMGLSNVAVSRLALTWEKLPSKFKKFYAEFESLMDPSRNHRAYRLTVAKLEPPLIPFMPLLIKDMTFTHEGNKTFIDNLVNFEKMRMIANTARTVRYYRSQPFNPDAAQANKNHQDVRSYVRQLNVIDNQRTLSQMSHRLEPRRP
# [10] = measured here: PEO1 parental Z-AUC
smiles,measurement,setting,value
Cn1cc(C2=C(c3cn(C)c4cc([N+](=O)[O-])ccc34)C(=O)NC2=O)c2ccccc21,Potency,[1],0.525 µM (active)
same,Potency,[2],0.417 µM (active)
same,Z-AUC,[3],-0.69 (inactive)
same,Z-AUC,[3]; [10],-0.95
same,Z-AUC,[3]; measured here: PEO4 Z-AUC,-1.21
NC(=O)C1=C(O)[C@@]2(O)C(=O)C3=C(O)c4c(O)cccc4C[C@H]3C[C@H]2CC1=O,Potency,[1],4.17 µM (active)
same,Potency,[2],3.32 µM (active)
same,Potency,[4],inactive
same,Z-AUC,[3],-0.543 (inactive)
same,Z-AUC,[3]; [10],-1.08
same,Z-AUC,[3]; measured here: PEO4 Z-AUC,-1.12
CCN1C(=O)N2Cc3cc(OC)cc(OC)c3[C@@H](C)C=C2C12CCN(Cc1cc(C)cc(C)c1)CC2,Potency,[2],18.6 µM (active)
same,Potency,[4],inactive
same,Potency,[5],inactive
same,Z-AUC,[3],-1 (inactive)
same,Z-AUC,[3]; [10],-1.06
same,Z-AUC,[3]; measured here: PEO4 Z-AUC,-1.16
COc1ccc2c(c1)[C@@H]1C[C@]1(C(=O)N1[C@@H]3CC[C@H]1CN(C)C3)Cn1c-2c(C2CCCCC2)c2ccc(C(=O)NS(=O)(=O)N(C)C)cc21,Potency,[1],20.6 µM (active)
same,outcome,[6],inactive
O=C(O/N=C1\c2ccccc2-c2nc3ccccc3nc21)c1ccco1,Potency,[1],18.4 µM (active)
same,Potency,[4],inactive
C[C@@H]1CC2C3C[C@H](F)C4=CC(=O)C=C[C@]4(C)[C@@]3(F)[C@@H](O)C[C@]2(C)[C@@]1(OC(=O)c1ccco1)C(=O)SCF (some centres undefined),Potency,[2],inactive
same,Potency,[4],inactive
COc1ccc(S(=O)(=O)N(C(C)=O)c2ccccc2/C=C/c2cc[n+]([O-])cc2)cc1,Potency,[1],1.05 µM (active)
same,Potency,[2],1.05 µM (active)
same,Potency,[4],inactive
same,Potency,[3],1.1 µM (active)
same,Z-AUC,[3]; [10],-1.34
same,Z-AUC,[3]; measured here: PEO4 Z-AUC,-1.39
C[C@@H]1COCCN1c1cc(-c2ccnn2C)c2ccnc(-c3ccn[nH]3)c2n1,Potency,[1],0.209 µM (active)
same,Potency,[2],0.186 µM (active)
same,Potency,[5],20.2 µM (active)
same,Z-AUC,[3],-0.499 (inactive)
same,Z-AUC,[3]; [10],-1.38
same,Z-AUC,[3]; measured here: PEO4 Z-AUC,-1.35
COC(=O)N[C@H](C(=O)N1CCC[C@H]1c1ncc(-c2ccc(-c3ccc(-c4cnc([C@@H]5CCCN5C(=O)[C@@H](NC(=O)OC)C(C)C)[nH]4)cc3)cc2)[nH]1)C(C)C,Potency,[2],20.9 µM (active)
same,Potency,[4],16.1 µM (active)
same,Potency,[5],18 µM (active) and 20 µM (active)
same,Z-AUC,[3],-0.519 (inactive)
same,Z-AUC,[3]; [10],-0.789
same,Z-AUC,[3]; measured here: PEO4 Z-AUC,-0.801
CN1CCN(CCCNc2ncc(Cl)c(-c3cc4c(C(=O)NC5CC5)cccc4s3)n2)CC1,Potency,[2],23.5 µM (active)
same,Potency,[4],inactive
CC1(C)OCCn2c1nc1c(N3CCOCC3)nc(-c3cnc(N)nc3)nc12,Potency,[1],0.332 µM (active)
same,Potency,[4],inactive
same,Potency,[5],inactive
same,Z-AUC,[3],-0.953 (inactive)
same,Z-AUC,[3]; [10],-0.219
same,Z-AUC,[3]; measured here: PEO4 Z-AUC,-0.151
CNC(=O)CCc1cc(-c2ccc(-c3ccc(C(F)(F)F)cc3)cc2)n(-c2ccc(N3CCNCC3)cc2)n1,Potency,[2],inactive
same,Potency,[5],inactive
CC1=C(c2ccc(O)cc2)[C@H](c2ccc(OCCN3CCCCC3)cc2)Oc2cc(O)ccc21,Potency,[1],inactive
same,Potency,[4],inactive
same,Potency,[5],inactive
same,Z-AUC,[3],0.716 (inactive)
same,Z-AUC,[3]; [10],0.402
same,Z-AUC,[3]; measured here: PEO4 Z-AUC,-0.752
CCOC(=O)C1=CCCCC1S(=O)(=O)Nc1ccc(F)cc1Cl (centres undefined),Potency,[1],20.9 µM (active)
same,Potency,[2],18.6 µM (active)
same,Potency,[4],inactive
same,Z-AUC,[3],1.33 (inactive)
same,Z-AUC,[3]; [10],1.11
same,Z-AUC,[3]; measured here: PEO4 Z-AUC,1.15
CCN1/C(=C/C(C)=O)Sc2ccc(O)cc21,Potency,[2],14.6 µM (active)
Cc1cc(O[C@@H](CCC(F)(F)F)c2ccc(C(=O)NCCC(=O)O)cc2)cc(C)c1-c1ccc(C(C)(C)C)cc1,Potency,[2],inactive
same,Potency,[4],inactive
same,Z-AUC,[3],0.000666 (inactive)
same,Z-AUC,[3]; [10],0.0877
same,Z-AUC,[3]; measured here: PEO4 Z-AUC,-0.261
CCC[C@H](NC(=O)[C@@H]1[C@H]2CCC[C@H]2CN1C(=O)[C@@H](NC(=O)[C@@H](NC(=O)c1cnccn1)C1CCCCC1)C(C)(C)C)C(=O)C(=O)NC1CC1,Potency,[2],5.9 µM (active)
same,outcome,[6],inactive
same,Potency,[4],inactive
same,Potency,[5],inactive
same,Z-AUC,[3],1.49 (inactive)
same,Z-AUC,[3]; [10],0.769
same,Z-AUC,[3]; measured here: PEO4 Z-AUC,0.725
Cc1cc(C)c2nccc(/C=C/c3ccc(N(C)C)cc3)c2c1,Potency,[7],inactive
same,Potency,[8],inactive
same,Potency,[9],inactive
CN(C)c1ccc(/C=C/c2c(Cl)cnc3ccccc23)cc1,Potency,[7],inactive
same,Potency,[8],inactive
COc1ccc(C(=O)c2ccc(Br)cc2)c2ccccc12,Potency,[7],inactive
same,Potency,[8],inactive
same,Potency,[9],inactive
Cc1ccc2c(/C=C/c3c[nH]c4ccccc34)ccnc2c1C,Potency,[7],inactive
same,Potency,[8],inactive
same,Potency,[9],inactive
C=CCn1c(N)c(S(=O)(=O)c2cccs2)c2nc3ccccc3nc21,Potency,[7],33.8 µM (active)
same,Potency,[8],inactive
same,Potency,[9],inactive
Cc1cnc2ccccc2c1/C=C/c1ccc(N(C)C)cc1,Potency,[7],inactive
same,Potency,[8],inactive
same,Potency,[9],inactive
Cc1cc(C(=O)NCc2nc(-c3cccc(NC(=O)c4ccccc4)c3)oc2C)nc(C)n1,Potency,[7],inactive
same,Potency,[8],inactive
same,Potency,[9],inactive
C/C=C(\C)C(=O)OC1C(OC(=O)C2(C)OC2C)c2cc3ccc(=O)oc3cc2OC1(C)C (centres undefined),Potency,[7],inactive
same,Potency,[8],inactive
same,Potency,[9],inactive
